According to PubChem BioAssay (NCI):
About 79,000 compounds went through this panel and 15% of them were active in at least one assay; those are over-represented in the sample as a whole. Active and inactive are the calls of the source. Cut-off read from the data, not from the text of the source: active = growth inhibition above about 70%; inactive = the rest.

What was measured:
[1] = NCI Yeast Anticancer Drug Screen. Data for the wt2 strain (AID 169);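 note: 0% = growth of vehicle-treated yeast cultures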; settings: S. cerevisiae wt2 strain growth inhibition, active compounds read high
Outline: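 Treated yeast vs. vehicle-treated yeast: growth inhibition determined.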

[2] = NCI Yeast Anticancer Drug Screen. Data for the mlh1 strain (AID 171);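 note: 0% = growth of vehicle-treated control cultures of the same strain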; settings: S. cerevisiae mlh1 strain growth inhibition, active compounds read high
Outline: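 A yeast strain with a defined genetic lesion serves as the test organism. Cultures receive compound or vehicle, and growth is measured.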

[3] = NCI Yeast Anticancer Drug Screen. Data for the sgs1 strain (AID 173);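 note: 0% = growth of vehicle-only control cultures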; settings: S. cerevisiae sgs1 mutant, active compounds read high
Outline: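 A genetically defined yeast mutant is incubated with the test compound, and its growth is compared to that of the same strain given vehicle.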

[4] = NCI Yeast Anticancer Drug Screen. Data for the mlh1 rad18 strain (AID 175); settings: S. cerevisiae mlh1 rad18 strain growth inhibition, active compounds read high
Outline: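 Steps: expose repair-defective yeast to compound; measure growth; express inhibition against vehicle-treated controls.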

[5] = NCI Yeast Anticancer Drug Screen. Data for the rad18 strain (AID 177); settings: S. cerevisiae rad18 mutant growth inhibition, active compounds read high
Outline: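 Measured value is growth inhibition of a yeast strain bearing a DNA repair alteration, referenced to vehicle-treated cells.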

[6] = NCI Yeast Anticancer Drug Screen. Data for the rad52 strain (AID 147);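 note: 0% = growth of vehicle-treated control cultures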; settings: S. cerevisiae rad52 mutant growth inhibition, active compounds read high
Outline: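 Here a repair-compromised yeast strain receives each compound; its growth is then quantified and normalised to vehicle-only controls.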

[7] = NCI Yeast Anticancer Drug Screen. Data for the wt1 strain (AID 149);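 note: 0% = growth of vehicle-treated wt1 cultures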; settings: S. cerevisiae wt1 strain (SPY 50644) growth inhibition, active compounds read high
Outline: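 Readout: yeast growth inhibition, normalised to vehicle controls, in the wt1 strain exposed to test compounds.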

[8] = NCI Yeast Anticancer Drug Screen. Data for the rad50EPP+ strain (AID 151);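 note: 0% = growth of vehicle-treated control cultures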; settings: S. cerevisiae rad50 mutant strain, active compounds read high
Outline: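 Read-out is yeast growth inhibition relative to vehicle; cells used were the rad50EPP+ strain.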

[9] = NCI Yeast Anticancer Drug Screen. Data for the mgt1 strain (AID 153); settings: S. cerevisiae mgt1 mutant growth inhibition, active compounds read high
Outline: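 Measured: inhibition of mgt1 yeast growth by compound, normalized to vehicle-treated cultures.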

[10] = NCI Yeast Anticancer Drug Screen. Data for the rad50 strain (AID 155);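 note: 0% = growth of vehicle-only cultures of the same strain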; settings: S. cerevisiae rad50 strain growth inhibition, active compounds read high
Outline: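 Compounds were tested on a yeast strain with an engineered DNA damage repair alteration; the reported value is growth inhibition normalised to vehicle treatment.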

[11] = NCI Yeast Anticancer Drug Screen. Data for the mec2-1 strain (AID 157); settings: S. cerevisiae mec2-1 strain, active compounds read high
Outline: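 Using mec2-1 yeast: add compound, measure growth, express inhibition versus vehicle-treated cultures.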

[12] = NCI Yeast Anticancer Drug Screen. Data for the rad14 strain (AID 159);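 note: 0% = growth of vehicle-treated control cultures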; settings: S. cerevisiae rad14 strain growth inhibition, active compounds read high
Outline: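 Compound-treated yeast with a defined DNA-repair lesion; growth inhibition normalised to vehicle-treated cultures.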

[13] = NCI Yeast Anticancer Drug Screen. Data for the sgs1 mgt1 strain (AID 161);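 note: 0% = growth of cultures given vehicle only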; settings: S. cerevisiae sgs1 mgt1 strain, active compounds read high
Outline: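 Percent growth inhibition was derived by comparing compound-exposed mutant yeast with vehicle-exposed cultures. The strain carries alterations in DNA damage repair.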

[14] = NCI Yeast Anticancer Drug Screen. Data for the CLN2oe strain (AID 163);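 note: 0% = growth of vehicle-only control cultures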; settings: S. cerevisiae CLN2oe strain, active compounds read high
Outline: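 Whole-cell yeast growth assay. A strain engineered for altered cell-cycle control received compound, and inhibition relative to vehicle-treated cultures was recorded.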

[15] = NCI Yeast Anticancer Drug Screen. Data for the cln2 rad14 strain (AID 165);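 note: 0% = growth equal to vehicle treated cultures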; settings: S. cerevisiae cln2 rad14 strain, active compounds read high
Outline: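 Yeast strain cln2 rad14, bearing defects in cell cycle control and DNA repair, serves as the test system; values reflect growth inhibition compared with vehicle.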

[16] = NCI Yeast Anticancer Drug Screen. Data for the bub3 strain (AID 167); settings: S. cerevisiae bub3 mutant strain, active compounds read high
Outline: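 Growth of a checkpoint-deficient yeast mutant is measured after compound exposure. Values represent inhibition relative to vehicle.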

[17] = at 5.0 µM (retest, dose inferred, filed as 0.5)
[18] = at 50.0 µM (retest, dose inferred, filed as 5.0)

Measured: growth inhibition

CC(C)N(CCCNc1c2ccccc2nc2cccc([N+](=O)[O-])c12)C(C)C
inactive: [1]; at 1.2 µM 1% | [1]; at 3.7 µM 14% | [1]; at 11.0 µM 68% | [2]; at 1.2 µM 6% | [2]; at 3.7 µM 14%
active: [1]; at 33.0 µM 96% | [1]; at 100.0 µM 98% | [2]; at 11.0 µM 72% | [2]; at 33.0 µM 96% | [2]; at 100.0 µM 98% | [3]; at 1.2 µM 80% | [3]; at 3.7 µM 91% | [3]; at 11.0 µM 95% | [3]; at 33.0 µM 97% | [3]; at 100.0 µM 98% | [4]; [17] 93% | [4]; [18] 98% | [4]; at 50.0 µM 95.9% | [5]; at 1.2 µM 95% | [5]; at 3.7 µM 95% | [5]; at 11.0 µM 95% | [5]; at 33.0 µM 95% | [5]; at 100.0 µM 98%

O=C1c2ccccc2-c2ccc(N=Cc3ccccc3)cc21
active: [6]; at 100.0 µM 96% | [8]; at 33.0 µM 87% | [8]; at 100.0 µM 97% | [10]; at 50.0 µM 82.5% | [10]; at 100.0 µM 96% | [1]; at 100.0 µM 92% | [2]; at 100.0 µM 79% | [3]; at 100.0 µM 86% | [5]; at 100.0 µM 84%
inactive: [6]; at 1.2 µM -6% | [6]; at 3.7 µM -8% | [6]; at 11.0 µM 10% | [6]; at 33.0 µM 68% | [7]; at 1.2 µM 1% | [7]; at 3.7 µM 8% | [7]; at 11.0 µM 14% | [7]; at 33.0 µM 27% | [7]; at 100.0 µM 69% | [8]; at 1.2 µM -2% | [8]; at 3.7 µM 24% | [8]; at 11.0 µM 34% | [9]; at 1.2 µM -4% | [9]; at 3.7 µM -2% | [9]; at 11.0 µM -5% | [9]; at 33.0 µM -1% | [9]; at 100.0 µM 58% | [10]; at 1.2 µM -14% | [10]; at 3.7 µM -11% | [10]; [17] 8% | [10]; at 11.0 µM 26% | [10]; at 33.0 µM 66% | [10]; [18] 51% | [11]; at 1.2 µM -4% | [11]; at 3.7 µM -2% | [11]; [17] 4% | [11]; at 11.0 µM -3% | [11]; at 33.0 µM 2% | [11]; [18] 21% | [11]; at 50.0 µM 5% | [11]; at 100.0 µM 24% | [12]; at 1.2 µM 3% | [12]; at 3.7 µM 2% | [12]; at 11.0 µM 3% | [12]; at 33.0 µM 18% | [12]; at 100.0 µM 45% | [13]; [17] 5% | [13]; [18] 27% | [13]; at 50.0 µM 36.9% | [14]; at 1.2 µM -7% | [14]; at 3.7 µM -11% | [14]; at 11.0 µM -13% | [14]; at 33.0 µM -8% | [14]; at 100.0 µM 24% | [15]; [17] -2% | [15]; [18] 9% | [15]; at 50.0 µM 6.45% | [16]; at 1.2 µM -6% | [16]; at 3.7 µM -3% | [16]; [17] 0% | [16]; at 11.0 µM -1% | [16]; at 33.0 µM 9% | [16]; [18] 18% | [16]; at 50.0 µM 31.6% | [16]; at 100.0 µM 54% | [1]; at 1.2 µM 5% | [1]; at 3.7 µM 6% | [1]; at 11.0 µM 18% | [1]; at 33.0 µM 51% | [2]; at 1.2 µM -2% | [2]; at 3.7 µM -8% | [2]; at 11.0 µM -5% | [2]; at 33.0 µM 23% | [3]; at 1.2 µM -13% | [3]; at 3.7 µM -11% | [3]; at 11.0 µM -4% | [3]; at 33.0 µM 19% | [4]; [17] -12% | [4]; [18] 46% | [4]; at 50.0 µM 56.5% | [5]; at 1.2 µM -10% | [5]; at 3.7 µM -8% | [5]; at 11.0 µM -4% | [5]; at 33.0 µM 12%
